From PubChem BioAssay
The list is not random: actives were taken first. Their share in the collection is about 4.1%.
aSyn 5UTR inh: MLPCN primary screen, SNCA 5' untranslated region; alpha-synuclein 5'UTR reporter, inhibitor activity; inhibition, % (tested at 7.5 µM); actives 0.82% (n = 300,000); in the data active = inhibition above about 60%;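 note: H4 neuroglioblastoma cells stably carrying SNCA 5'UTR luciferase fusion; 0% = DMSO wells and 100% = positive control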
CSC inhib: cancer stem cell viability inhibitors, primary screen, luminescence | cancer stem cell-like cells viability | AID 2717, 2010 | inhibition, % at 7.5 µM | actives 1.1% (n = 300,000); in the data active = inhibition above about 75%; tested in HMLE shEcad cells
Mdm2 MdmX PPI: inhibitors of human Mdm2-MdmX association, primary screen, cell-based, luminescence, split luciferase, SaOS-2, uHTS | AID 485346, 2010 | SaOS-2 split-luciferase Mdm2/MdmX complementation | inhibition, % at 8 µM | actives 3% (n = 330,000) | Protein Mdm4 (Homo sapiens) + E3 ubiquitin-protein ligase Mdm2 (Homo sapiens), …;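 active = inhibition of at least 50% at 8 µM in the primary screen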
Beta apoptosis: inhibitors of cytokine-induced beta cell apoptosis, primary screen, luminescence; INS-1E cytokine-induced death, ATP luminescence, 48 h; percent of positive-control rescue, neutral wells zero; protection from apoptosis, % (test concentration not listed); actives 0.8% (n = 300,000); AID 435005, 2010;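 active = Every replicate reaches about 75%, or at least half do and their mean reaches it too, limit read from the data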;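 note: 0% = cytokine-treated negative control wells and 100% = positive control rescue; higher means more ATP so stronger rescue from cytokine killing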
Bfl-1 A1 inh: caspase 3/7 activation in MEF A1-2A-BIM cells, primary screen, A1 inhibitor project, cell-based, luminescence, HTS; Caspase-Glo 3/7 luminescence, 3 h; percent of clofoctol response, vehicle zero; caspase activation, % (concentration not given with the values); actives 0.066% (n = 330,000); AID 2462, 2010;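 active = over half of replicate activation scores above 10%, or exactly half above 10 with the replicate mean above 10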
Mdm2-MdmX conf: Mdm2-MdmX complex disruptors, retested hits, confirmation, luminescence, single concentration; actives 55% (n = 10,000); inhibition, % at 8 µM; Mdm2-MdmX binding, luminescent assay; shares compounds with Mdm2 MdmX PPI; in the data active = inhibition above about 40%
FLuc counter: full-length luciferase signal inhibition, confirmation, counter-screen for Mdm2/MdmX interaction inhibitor project, cell-based, single concentration, SaOS-2; shares compounds with Mdm2 MdmX PPI; SaOS-2 full-length luciferase counterscreen, luminescence; inhibition, % at 8 µM; actives 77% (n = 6,200); AID 504607, 2011;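 active = mean inhibition at 8 µM reaching about 37%, which flags the compound as non-specific, limit read from the data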;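 note: p53-null SaOS-2 cells with luciferase driven by a doxycycline-inducible promoter; compound on cells about two nights before reading with doxycycline added after day one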
Starred values were filed as active, the others as inactive; x = no result given.

SMILES	aSyn 5UTR inh	CSC inhib	Mdm2 MdmX PPI	Beta apoptosis	Bfl-1 A1 inh	Mdm2-MdmX conf	FLuc counter
CCc1ccc(NC(=O)[C@H](Cc2c[nH]c3ccccc23)NC(=O)[C@@H]2Cc3ccccc3CN2)cc1	-7	-2	93*	x	-2	83*	24
NS(=O)(=O)c1ccc(CCNC(=O)C2CC(=O)N(Cc3ccccc3Cl)C2)cc1 (stereo not given)	x	x	-11	0	1	x	x
CCOCCCNC(=S)N1CCN(c2nc(-c3ccccc3)cs2)CC1	-7	1	26	x	1	x	x
CN(C)CCn1c(=O)n(Cc2ccco2)c(=O)c2c3c(sc21)CCCCC3	1	-12	-3	6	0	x	x
CC(=O)Nc1nc(-c2ccccc2)c(-c2ccccc2)o1	0	8	7	-4	-1	x	x
Cc1ccc2nc(-c3ccc4c(c3)OCCO4)cn2c1	110*	62	94*	31	-8	98*	55*
COc1cccc(NC(=O)COC(=O)CCC(=O)c2cccs2)c1	x	x	-20	-4	0	x	x
Cc1ccc2oc(=O)c3cnn(CC(=O)Nc4cc(-c5cccc(F)c5)no4)c3c2c1	1	22	74*	-5	-1	10	x
CCOc1ccc2c(c1)C(C)=CC(C)(C)N2S(=O)(=O)c1ccc(F)cc1	-38	59	51*	x	1	53*	49*
Cc1ccc(O)c(N=Nc2nccs2)c1	x	1	75*	89*	-1	64*	23
CCn1nc(C)c(C(=O)Nc2cc(Oc3ccc(Cl)cc3)cc([N+](=O)[O-])c2)c1C	18	x	57*	2	-1	45*	53*
CC(=O)Nc1ccc(NC(=O)C(=O)NCC(c2ccco2)N2CCc3ccccc3C2)cc1 (stereo not given)	5	-4	-28	-9	2	x	x
COc1ccc(N(CC(=O)NCc2cccs2)S(=O)(=O)c2cccc(C)c2)cc1	x	x	-2	x	x	x	x
COc1cccc(C(=O)Oc2c(CN3CCOCC3)cc(Cl)c3cccnc23)c1	89*	-8	54*	90*	-1	56*	49*
CCOc1cc(CN2CCc3c([nH]c4ccccc34)C2)ccc1OC	32	-2	20	0	0	x	x
CCOc1ccc2nc(C)cc(Nc3cccc([N+](=O)[O-])c3)c2c1	17	15	100*	4	0	100*	51*
Cc1ccc(C)c(Nc2cc(C)nc(-c3ccccc3O)n2)c1	10	73	59*	9	0	62*	49*
CCCCC1C(=O)N(c2ccccc2)N(c2ccc(O)cc2)C1=O (stereo not given)	x	33	98*	x	3	36	8
COc1ccc(NC(=O)CSc2nnc(NC(=O)C3CCC3)s2)c(OC)c1	24	-10	-8	3	0	x	x
O=C(NCc1ccccc1Cl)C1=CC=CN2CCS(=O)(=O)N=C12	x	-17	11	2	0	x	x
Cc1ccc2oc(/N=C(\N)NC(=O)C(C)(C)C)nc2c1	96*	-3	87*	0	-6	94*	32
C/C(=C\[C@@H](NP(=O)(c1ccccc1)c1ccccc1)c1ccccc1)CO[Si](c1ccccc1)(c1ccccc1)C(C)(C)C	25	41	76*	14	0	10	x
Cc1cc(=O)[nH]c2c(C)cc(S(=O)(=O)N3CCCCC3)cc12	11	-9	70*	-3	-3	54*	89*
Cc1ccc(S(=O)(=O)Nc2cccc(-c3ccc4nnc(C)n4n3)c2)s1	27	x	65*	-3	0	24	x
CCN(CC)S(=O)(=O)c1ccc(NC(=O)Nc2cccc(C(F)(F)F)c2)cc1	39	83*	94*	98*	0	87*	35
SMILES	aSyn 5UTR inh	CSC inhib	Mdm2 MdmX PPI	Beta apoptosis	Bfl-1 A1 inh	Mdm2-MdmX conf	FLuc counter
O=C(Nc1nnc(-c2ccccc2F)s1)Nc1ccccc1F	-155	-3	1	-1	-1	x	x
O=C1Nc2cc(C(=O)NCCCN3CCCC3)ccc2S/C1=C/c1ccccc1F	-106	40	58*	x	-1	14	x
CNC(=O)c1nc(C)c(C2(C)CC(c3cccc([N+](=O)[O-])c3)=NO2)s1 (stereo not given)	9	6	53*	5	1	43*	57*
Cc1ccc(C2CC2c2n[nH]c(=S)n2-c2cccc(Cl)c2)cc1 (stereo not given)	9	22	-31	4	2	x	x
CCOc1cccc(-c2c(C(=O)N/N=C/c3ccoc3)nnn2-c2nonc2N)c1	16	-11	19	x	1	x	x
O=C(N/N=C/c1cccc([N+](=O)[O-])c1)c1cnccn1	-6	1	25	-12	-1	x	x
O=[N+]([O-])c1ccc(N2CCc3ccccc3C2)cc1	-117	2	-7	x	1	x	x
CCOc1ccccc1-c1nc(CN2CCN(C(=O)c3ccco3)CC2)c(C)o1	21	-7	13	-1	0	x	x
CCN1CCN(C(=O)CCc2nnc3ccc(N4CCN(c5cccc(OC)c5)CC4)nn23)CC1	7	-14	-5	-3	1	x	x
O=C(Nc1ccc(Cl)cc1F)C1CCN(S(=O)(=O)c2cccc3nonc23)CC1	-8	1	1	-2	0	x	x
CN(C(=O)Cn1c(=O)oc2ccccc21)C1CCCCC1	x	-2	8	0	1	x	x
Cc1cccc(Nc2nnc(-c3ccc(N4CCOCC4)c([N+](=O)[O-])c3)c3ccccc23)c1	33	51	60*	34	1	37	84*
CCc1nn(CC(=O)NCCCc2ccccc2)c(=O)c2cc3c(OC)cccc3n12	-7	-11	11	-2	1	x	x
CCCc1c(C(=O)N/N=C/c2sccc2C)nnn1-c1nonc1N	7	-9	16	0	1	x	x
Cc1cccc(NC(=O)c2cc(-c3cccnc3)nc3c(C)cccc23)n1	-20	-6	50*	-1	0	2	x
Cc1cc(NC(=O)c2ccccc2)n(-c2nc3ccccc3[nH]2)n1	14	-7	39	9	-1	x	x
Cc1cc(Cl)ccc1NC(=O)COC(=O)c1c(C)noc1C	x	0	24	-6	-2	x	x
